# Screening data: PubChem, The Scripps Research Institute Molecular Screening Center
# FBW7 act: activators of human E3 ligase FBW7. Q969H0. normalized activity (activation), % at 26.1 µM. AlphaScreen FBW7–phospho-cyclin E peptide binding, activator screen. actives 0.13% (n = 650,000); in the data active = normalized activity above about 1.9%;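 note: purified mutant Fbw7 with reduced substrate affinity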
# Target sequence (Q969H0 whole entry, looked up): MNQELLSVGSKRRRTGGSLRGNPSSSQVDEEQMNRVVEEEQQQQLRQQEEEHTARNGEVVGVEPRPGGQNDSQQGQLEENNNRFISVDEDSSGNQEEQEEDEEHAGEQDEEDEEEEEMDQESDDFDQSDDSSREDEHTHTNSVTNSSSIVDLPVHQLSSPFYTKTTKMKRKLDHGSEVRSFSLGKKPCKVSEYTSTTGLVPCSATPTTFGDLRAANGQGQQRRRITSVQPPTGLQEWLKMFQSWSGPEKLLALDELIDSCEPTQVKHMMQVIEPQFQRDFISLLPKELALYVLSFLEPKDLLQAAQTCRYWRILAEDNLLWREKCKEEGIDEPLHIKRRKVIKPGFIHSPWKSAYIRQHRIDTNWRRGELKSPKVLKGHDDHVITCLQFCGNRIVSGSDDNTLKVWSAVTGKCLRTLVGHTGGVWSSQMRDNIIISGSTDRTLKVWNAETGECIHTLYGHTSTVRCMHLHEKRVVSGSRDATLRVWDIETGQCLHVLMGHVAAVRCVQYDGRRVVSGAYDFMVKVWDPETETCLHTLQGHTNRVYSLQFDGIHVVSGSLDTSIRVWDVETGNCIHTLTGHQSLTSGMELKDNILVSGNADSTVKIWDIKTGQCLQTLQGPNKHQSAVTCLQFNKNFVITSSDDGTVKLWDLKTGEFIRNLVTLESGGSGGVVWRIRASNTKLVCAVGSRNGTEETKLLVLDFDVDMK
# MITF primary: inhibitors of human MITF | O75030 | AlphaScreen MITF homodimerization, bead proximity signal | inhibition, % at 2.6 µM | actives 0.91% (n = 650,000) | AID 1259374; in the data active = inhibition above about 50%;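 note: 0% = vehicle wells with protein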
# GPR151 ag: human GPR151 activation; actives 1% (n = 650,000); AID 1508602; PathHunter beta-arrestin GPR151 cells, luminescence; activation, % at 11.2 µM; in the data active = activation above about 4.9%;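 note: 0% = median of compound wells and 100% = cells with positive control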
# TEAD-YAP block: TEAD-YAP interaction inhibition | HEK-TIYL cells, TEAD-Gal4/YAP UAS-luciferase luminescence | inhibition, % at 9.12 µM | actives 1.4% (n = 640,000); in the data active = inhibition above about 32%;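 note: 0% = median of test compound wells and 100% = reference inhibitor wells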
# Active calls of the source: *. Rows were chosen to be rich in hits. Some 3.4% of all compounds tested hit in one or more screens of this group.
SMILES,FBW7 act,MITF primary,GPR151 ag,TEAD-YAP block
CN1C(=O)[C@]23CC4=CC=C[C@H](O)[C@H]4N2C(=O)[C@@]1(CO)SS3,0,-4,-2,88*
COc1ccccc1/C=C/C1=CCN(C)CC1,0,2,1,-10
Cn1ncnc2c(=O)n(C)c(=O)nc1-2,0,10,-7,99*
Cc1cccc(CN2CCN(C(=O)Cc3ccccc3)CC2)c1,0,37,1,6
O=C(Nc1ccccc1)OC1CNC(=N[N+](=O)[O-])NC1 (stereo not given),0,2,0,15
CC(C)COc1ccc(S(=O)(=O)N(CCCl)CCCl)cc1,1,1,-1,-12
CN1CCN(Cc2ccc(N(C)C)cc2)CC1,0,-40,1,-6
N#CC1=C2SCC(O)(c3ccco3)N2C(=O)CC1c1ccccc1F (stereo not given),1,9,2,41*
O=C1NC(=O)C(=Cc2ccc([N+](=O)[O-])o2)C(=O)N1,-1,79*,2,4
Fc1cnc(Nc2ccc(-n3cnc(N4CCOCC4)n3)cc2)cc1-c1cn[nH]c1 (tested in a mixture with another compound),0,11,0,36*
CCOC(=O)C1(C#N)CC2c3ccccc3C1c1ccccc12 (stereo not given),2.0*,15,2,7
COc1ccccc1CCNCc1cc(OC)c(OC)cc1OC,0,28,-2,2
O=C(O)CCn1cc(C=C2C(=O)NC(=S)NC2=O)c(-c2cccc(Cl)c2)n1,0,1,0,10
CCN(CC)C1=NC(=[N+](CC)CC)c2ccccc21,1,22,0,74*
C[C@]12CCC(=O)C=C1CC[C@@H]1[C@@H]2CC[C@]2(C)C(=O)CC[C@@H]12,1,2,-1,-6
CC(=O)Oc1ccc(/C=C/c2cc(OC(C)=O)cc(OC(C)=O)c2)cc1,0,0,-7,96*
O=C(Cc1ccc(Cl)cc1)N1CCN(Cc2ccccc2)CC1,0,1,2,-7
COC(=O)C1C(=O)NC2(C)CC1c1cccc(OC)c1O2 (stereo not given),0,12,0,-1
CC(C)CCCn1c(O)c(/C=C2\C=CC=N2)c(=O)[nH]c1=O,0,1,1,28
COc1ccc(/C=C/c2nc3ccccc3c(=O)n2-c2ccc(OC)c(Cl)c2)cc1,0,-3,0,-4
Cc1ncc(CN2CCCC(C(=O)c3ccc(Cl)cc3)C2)[nH]1 (stereo not given),1,-17,2,2
COc1ccc(C[C@H]2NC[C@H](O)[C@H]2OC(C)=O)cc1,0,-4,4,103*
O=C(Nc1ccc(S(=O)(=O)N2CC3CC(C2)c2cccc(=O)n2C3)cc1)C1CCCCC1 (stereo not given),0,-8,0,3
CO[C@@H]1C(O)[C@H](O[C@H]2CC[C@@]3(C=O)[C@H](CC[C@@H]4[C@@H]3CC[C@]3(C)[C@@H](C5=CC(=O)OC5)CC[C@]43O)C2)OC(C)[C@@H]1O (stereo not given in full),0,-4,-1,101*
CN1/C(=C/C=C/c2oc3ccccc3[n+]2C)Oc2ccccc21 (tested in a mixture with another compound),0,3,0,79*
SMILES,FBW7 act,MITF primary,GPR151 ag,TEAD-YAP block
O=C1C=C2C(=CCOC2O)O1 (stereo not given),0,29,0,39*
CCOC(=O)C1=C(C)OC(N)=C(C#N)C12C(=O)Nc1ccc(Br)cc12 (stereo not given),0,4,1,0
CC1=CC(=C2C(=O)NC(=S)NC2=O)C=C(C(F)(F)F)N1Cc1ccccc1,0,-9,0,52*
CCC(=O)c1ccc(N2CCNCC2)c(F)c1,0,-9,-1,14
CC(N)[C@H](O)c1ccc(O)c(O)c1 (stereo not given in full),0,89*,0,-2
CN(C)CP(=O)(Nc1ccccc1)N(C)C (stereo not given),0,2,2,7
CC(C)=CCC[C@]1(C)C=Cc2c(O)c3c(c(CC=C(C)C)c2O1)O[C@]12C(=CC4C[C@@H]1C(C)(C)O[C@@]2(C/C=C(/C)C(=O)O)C4=O)C3=O,0,6,1,75*
O=Cc1nc2ccccc2n1Cc1ccc(Cl)cc1,0,-5,0,3
CC(C)[C@@H]1NC(=O)[C@H](C)OC(=O)[C@@H](C(C)C)NC(=O)[C@@H](C(C)C)OC(=O)[C@H](C(C)C)NC(=O)[C@H](C)OC(=O)[C@@H](C(C)C)NC(=O)[C@@H](C(C)C)OC(=O)[C@H](C(C)C)NC(=O)[C@H](C)OC(=O)[C@@H](C(C)C)NC(=O)[C@@H](C(C)C)OC1=O,0,2,2,96*
C[N+](C)(C)CC(=O)Nc1ccc(Br)cc1C(=O)c1ccccc1Cl,0,7,1,-9
CCOC(=O)C1=C(C)OC(N)=C(C(=O)OCC)C12C(=O)N(C)c1ccccc12 (stereo not given),0,-5,1,3
CC1=CC(=O)NP(=O)(Oc2ccc3ccccc3c2)N1 (stereo not given),1.9*,-1,0,11
